Measurements reported in PubChem BioAssay.
Where “and” joins values, the source holds several entries; their conditions need not be identical. Equal entries are not always repeated.

Assay: viability loss with induced miR-34 in A549 – imaging, A549 dox-inducible miR-34, nuclei and caspase counts, primary screen (AID 1347080); also: test concentration not given here
Conditions: A549 miR-34 inducible, Hoechst nuclei count, 48 h; measured here: relative caspase fold change +Dox/-Dox
In the case of `COC(=O)C[C@](O)(CCCC(C)(C)O)C(=O)O[C@@H]1C(OC)=C[C@]23CCCN2CCc2cc4c(cc2[C@H]13)OCO4`, the fold change is reported as 1.16.
With `CNCC[C@H](Oc1cccc2ccccc12)c1cccs1` the fold change was 4.69.
With `O=c1[nH]c(=O)n(C2CCCO2)cc1F` (stereo unspecified) the fold change was 1.28 and 1.27 and 3.72.
With `CSc1nc2cc(Oc3cccc(Cl)c3Cl)c(Cl)cc2[nH]1` the fold change was 1.31 and 0.403.
With `CN(C)CCc1c[nH]c2ccc(Cn3cncn3)cc12` the fold change was 1.31 and 0.982 and 5.76.
`COc1ccc(C[C@H](C)NC[C@@H](O)c2ccc(O)c(NC=O)c2)cc1` gave a fold change of 0.716.
`C[C@@H](c1ncncc1F)[C@](O)(Cn1cncn1)c1ccc(F)cc1F` showed a fold change of 2.46.
In the case of `CC(=O)NC[C@H]1CN(c2ccc(N3CCOCC3)c(F)c2)C(=O)O1`, the fold change is reported as 1.57 and 0.639.
In the case of `CC(CCCCC(=O)Nc1ccc(C(F)(F)F)cc1)NCCc1cnc[nH]1` (stereo unspecified), the fold change is reported as 1.55 and 0.779.
With `CN/C(=C\[N+](=O)[O-])NCCSCc1csc(CN(C)C)n1` the fold change was 5.48.
`CNCC[C@@H](Oc1ccccc1C)c1ccccc1` showed a fold change of 1.95.
In the case of `Cc1cccc(CCN2CCC(C(=O)c3ccc(NS(C)(=O)=O)cc3)CC2)n1`, the fold change is reported as 1.08 and 1.19 and 0.815.
With `CN(C)CCOc1ccc(/C(=C(/CCCl)c2ccccc2)c2ccccc2)cc1` the fold change was 0.696 and 1.39.
For `CC(C)(S)C(N)C(=O)O` (stereo unspecified), the fold change was 2.48 and 3.04.
With `CC[C@H]1OC(=O)[C@H](C)[C@@H](O[C@H]2C[C@@](C)(OC)[C@@H](O)[C@H](C)O2)[C@H](C)[C@@H](O[C@@H]2O[C@H](C)C[C@H](N(C)C)[C@H]2O)[C@](C)(O)C[C@@H](C)CN(C)[C@H](C)[C@@H](O)[C@]1(C)O` the fold change was 2.3 and 7.33.
In the case of `NCC(O)c1ccc(O)c(O)c1` (stereo unspecified), the fold change is reported as 1.64 and 1.95.
With `C/C(=C\C(=O)OCCCCCCCCC(=O)O)C[C@@H]1OC[C@H](C[C@@H]2O[C@H]2[C@@H](C)[C@H](C)O)[C@@H](O)[C@H]1O` the fold change was 0.766.
With `C[C@H]1O[C@H](O[C@H]2[C@H](O)[C@@H](O)[C@@H](O[C@H]3[C@H](O)[C@@H](O)C(O)O[C@@H]3CO)O[C@@H]2CO)[C@H](O)[C@@H](O)[C@@H]1N[C@H]1C=C(CO)[C@@H](O)[C@H](O)[C@H]1O` (stereo partly specified) the fold change was 4.27.
In the case of `CCCCN1CCCC1CNC(=O)c1cc(C#N)c2ccccc2c1OC` (stereo unspecified), the fold change is reported as 0.846 and 1.44.
With `COc1ccc2[nH]c(S(=O)Cc3ncc(C)c(OC)c3C)nc2c1` (stereo unspecified) the fold change was 1.73 and 0.384.
Work on `CN1[C@@H]2CCC[C@H]1CC(NC(=O)c1nn(C)c3ccccc13)C2` (stereo partly specified) yielded a fold change of 1.59.
Work on `COc1c(N2C[C@@H]3CCCN[C@@H]3C2)c(F)cc2c(=O)c(C(=O)O)cn(C3CC3)c12` yielded a fold change of 0.781.
With `CC(Cc1ccc(O)c(O)c1)(NN)C(=O)O` (stereo unspecified) the fold change was 2.2 and 3.05.

Same assay, conditions: A549 miR-34 inducible, Hoechst nuclei count, 48 h; measured here: total cells with miR-34 induction; stronger effect = lower value
Compound `COC(=O)C[C@](O)(CCCC(C)(C)O)C(=O)O[C@@H]1C(OC)=C[C@]23CCCN2CCc2cc4c(cc2[C@H]13)OCO4` has a cell count of 1670.
`CNCC[C@H](Oc1cccc2ccccc12)c1cccs1` showed a cell count of 10400.
In the case of `O=c1[nH]c(=O)n(C2CCCO2)cc1F` (stereo unspecified), the cell count is reported as 7370 and 6840 and 4080.
For `CSc1nc2cc(Oc3cccc(Cl)c3Cl)c(Cl)cc2[nH]1`, the cell count was 5860 and 7990.
In the case of `CN(C)CCc1c[nH]c2ccc(Cn3cncn3)cc12`, the cell count is reported as 7610 and 7730 and 12300.
For `COc1ccc(C[C@H](C)NC[C@@H](O)c2ccc(O)c(NC=O)c2)cc1`, the cell count was 8230.
With `C[C@@H](c1ncncc1F)[C@](O)(Cn1cncn1)c1ccc(F)cc1F` the cell count was 9140.
In the case of `CC(=O)NC[C@H]1CN(c2ccc(N3CCOCC3)c(F)c2)C(=O)O1`, the cell count is reported as 10400 and 9730.
In the case of `CC(CCCCC(=O)Nc1ccc(C(F)(F)F)cc1)NCCc1cnc[nH]1` (stereo unspecified), the cell count is reported as 8900 and 8240.
`CN/C(=C\[N+](=O)[O-])NCCSCc1csc(CN(C)C)n1` gave a cell count of 11400.
Compound `CNCC[C@@H](Oc1ccccc1C)c1ccccc1` has a cell count of 7910.
With `Cc1cccc(CCN2CCC(C(=O)c3ccc(NS(C)(=O)=O)cc3)CC2)n1` the cell count was 9110 and 5280 and 8030.
In the case of `CN(C)CCOc1ccc(/C(=C(/CCCl)c2ccccc2)c2ccccc2)cc1`, the cell count is reported as 6550 and 5410.
In the case of `CC(C)(S)C(N)C(=O)O` (stereo unspecified), the cell count is reported as 11000 and 11700.
For `CC[C@H]1OC(=O)[C@H](C)[C@@H](O[C@H]2C[C@@](C)(OC)[C@@H](O)[C@H](C)O2)[C@H](C)[C@@H](O[C@@H]2O[C@H](C)C[C@H](N(C)C)[C@H]2O)[C@](C)(O)C[C@@H](C)CN(C)[C@H](C)[C@@H](O)[C@]1(C)O`, the cell count was 9960 and 9940.
For `NCC(O)c1ccc(O)c(O)c1` (stereo unspecified), the cell count was 10900 and 7940.
Compound `C/C(=C\C(=O)OCCCCCCCCC(=O)O)C[C@@H]1OC[C@H](C[C@@H]2O[C@H]2[C@@H](C)[C@H](C)O)[C@@H](O)[C@H]1O` has a cell count of 7890.
With `C[C@H]1O[C@H](O[C@H]2[C@H](O)[C@@H](O)[C@@H](O[C@H]3[C@H](O)[C@@H](O)C(O)O[C@@H]3CO)O[C@@H]2CO)[C@H](O)[C@@H](O)[C@@H]1N[C@H]1C=C(CO)[C@@H](O)[C@H](O)[C@H]1O` (stereo partly specified) the cell count was 10500.
For `CCCCN1CCCC1CNC(=O)c1cc(C#N)c2ccccc2c1OC` (stereo unspecified), the cell count was 8480 and 8490.
For `COc1ccc2[nH]c(S(=O)Cc3ncc(C)c(OC)c3C)nc2c1` (stereo unspecified), the cell count was 9290 and 8180.
With `CN1[C@@H]2CCC[C@H]1CC(NC(=O)c1nn(C)c3ccccc13)C2` (stereo partly specified) the cell count was 10200.
In the case of `COc1c(N2C[C@@H]3CCCN[C@@H]3C2)c(F)cc2c(=O)c(C(=O)O)cn(C3CC3)c12`, the cell count is reported as 7060.
For `CC(Cc1ccc(O)c(O)c1)(NN)C(=O)O` (stereo unspecified), the cell count was 9190 and 11400.
